Assay [1] can be described thus: binders of probe aFSTL3 on microarray, primary screen, stem cell growth factor project, biochemical, small-molecule microarray, fluorescence 635/667 (AID 1064).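 Further: measures binding of the biotinylated anti-FSTL3 antibody to printed compounds.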 The settings on record: higher = more signal.
Assay [2] can be described thus: binders from COS7 lysate, DM2A8 probe, primary screen, torsin A project, cell lysate, small-molecule microarray, fluorescence 635/667 (AID 1065). The conditions noted are these: higher = more signal, COS7 lysate expressing mutant human TOR1A.
The nature of assay [3]: binders of probe aFGF2 on microarray, primary screen, stem cell growth factor project, biochemical, small-molecule microarray, fluorescence 635/667 (AID 1067).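 Further: measures binding of biotinylated aFGF2 protein to printed compounds on slides; z-score merges feature fluorescence and signal-to-noise across triplicate slides.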 The conditions noted are these: higher = more signal.
Assay [4] in a line: binders of probe aFGF10 on microarray, primary screen, stem cell growth factor project, biochemical, small-molecule microarray, fluorescence 635/667 (AID 1071).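 Further: score merges 667 nm spot intensity and signal to noise from triplicate slides.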 The conditions noted are these: higher = more signal.
The target of assay [5] is Neurogenic locus notch homolog protein 2 (Homo sapiens) (UniProt Q04721). In words: Notch2 binders on small-molecule microarrays, primary screen, biochemical, small-molecule microarray, 635 nm fluorescence, stem cell growth factors (AID 1073). The settings on record: Notch2 binding, higher = more signal.
Chain of Neurogenic locus notch homolog protein 2 (Homo sapiens) (Q04721 whole entry, looked up, canonical isoform): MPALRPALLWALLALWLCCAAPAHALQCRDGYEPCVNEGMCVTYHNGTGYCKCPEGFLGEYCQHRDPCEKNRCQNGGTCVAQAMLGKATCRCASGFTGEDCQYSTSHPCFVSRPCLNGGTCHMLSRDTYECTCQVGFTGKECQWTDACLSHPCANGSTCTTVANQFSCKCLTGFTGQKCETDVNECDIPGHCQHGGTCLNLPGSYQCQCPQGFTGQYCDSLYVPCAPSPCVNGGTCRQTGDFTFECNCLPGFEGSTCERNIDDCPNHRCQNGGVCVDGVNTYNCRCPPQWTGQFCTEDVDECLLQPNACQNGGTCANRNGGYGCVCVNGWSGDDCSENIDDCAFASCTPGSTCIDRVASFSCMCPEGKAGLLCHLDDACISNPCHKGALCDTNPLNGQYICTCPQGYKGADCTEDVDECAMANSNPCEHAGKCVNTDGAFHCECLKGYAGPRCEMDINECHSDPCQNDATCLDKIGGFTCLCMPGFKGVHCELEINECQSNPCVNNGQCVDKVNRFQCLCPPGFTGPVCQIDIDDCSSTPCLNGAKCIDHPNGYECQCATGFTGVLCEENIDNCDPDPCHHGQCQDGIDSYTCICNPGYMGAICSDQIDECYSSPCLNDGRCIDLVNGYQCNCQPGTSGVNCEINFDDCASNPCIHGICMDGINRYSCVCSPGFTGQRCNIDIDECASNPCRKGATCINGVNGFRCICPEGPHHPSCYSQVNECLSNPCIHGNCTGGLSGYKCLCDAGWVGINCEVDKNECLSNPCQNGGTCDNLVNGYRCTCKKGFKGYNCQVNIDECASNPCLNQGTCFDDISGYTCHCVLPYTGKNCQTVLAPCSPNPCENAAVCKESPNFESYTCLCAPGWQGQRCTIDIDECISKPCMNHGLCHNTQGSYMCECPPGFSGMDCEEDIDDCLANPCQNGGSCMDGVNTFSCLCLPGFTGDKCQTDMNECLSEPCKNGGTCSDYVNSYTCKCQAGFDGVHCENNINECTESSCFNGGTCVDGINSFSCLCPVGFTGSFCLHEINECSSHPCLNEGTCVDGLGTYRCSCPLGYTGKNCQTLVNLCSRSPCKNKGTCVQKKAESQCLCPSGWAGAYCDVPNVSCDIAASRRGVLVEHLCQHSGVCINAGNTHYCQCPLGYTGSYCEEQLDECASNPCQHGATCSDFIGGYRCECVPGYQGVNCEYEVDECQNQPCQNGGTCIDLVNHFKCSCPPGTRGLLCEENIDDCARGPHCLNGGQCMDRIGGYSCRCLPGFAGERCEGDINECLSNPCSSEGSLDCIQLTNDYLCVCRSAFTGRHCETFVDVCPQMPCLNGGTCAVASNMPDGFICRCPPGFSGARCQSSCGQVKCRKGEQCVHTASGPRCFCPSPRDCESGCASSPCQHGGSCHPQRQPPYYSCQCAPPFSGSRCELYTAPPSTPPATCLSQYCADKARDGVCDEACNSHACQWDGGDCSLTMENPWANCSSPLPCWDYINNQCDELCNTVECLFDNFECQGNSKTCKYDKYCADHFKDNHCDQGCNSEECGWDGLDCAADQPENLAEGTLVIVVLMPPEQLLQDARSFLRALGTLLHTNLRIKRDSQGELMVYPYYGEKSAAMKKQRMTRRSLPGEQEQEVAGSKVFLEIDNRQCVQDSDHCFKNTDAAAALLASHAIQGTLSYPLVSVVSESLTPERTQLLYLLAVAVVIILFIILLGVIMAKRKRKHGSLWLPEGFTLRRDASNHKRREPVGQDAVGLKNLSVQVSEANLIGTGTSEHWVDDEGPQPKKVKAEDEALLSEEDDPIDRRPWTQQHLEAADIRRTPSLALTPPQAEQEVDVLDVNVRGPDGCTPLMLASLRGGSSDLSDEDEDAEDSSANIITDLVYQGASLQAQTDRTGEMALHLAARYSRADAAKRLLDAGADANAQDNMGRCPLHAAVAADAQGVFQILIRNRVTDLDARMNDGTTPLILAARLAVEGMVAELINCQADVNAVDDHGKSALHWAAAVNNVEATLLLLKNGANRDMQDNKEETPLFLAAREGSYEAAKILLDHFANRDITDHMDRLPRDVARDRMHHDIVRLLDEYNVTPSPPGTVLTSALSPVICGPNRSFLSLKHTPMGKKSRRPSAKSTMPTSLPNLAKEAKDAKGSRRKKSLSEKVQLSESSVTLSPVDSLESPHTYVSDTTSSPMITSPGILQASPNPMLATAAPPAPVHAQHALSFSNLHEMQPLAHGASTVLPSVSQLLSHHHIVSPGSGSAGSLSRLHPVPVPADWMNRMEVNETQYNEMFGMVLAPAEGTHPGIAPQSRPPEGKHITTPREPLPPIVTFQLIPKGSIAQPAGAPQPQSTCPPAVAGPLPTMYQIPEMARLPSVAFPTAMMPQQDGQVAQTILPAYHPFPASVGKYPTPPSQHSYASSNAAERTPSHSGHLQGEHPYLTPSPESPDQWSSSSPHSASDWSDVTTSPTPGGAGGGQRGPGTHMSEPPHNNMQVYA
The target in assay [6] is Pro-neuregulin-1, membrane-bound isoform (Homo sapiens) (UniProt Q02297). In words: NRG1 binders on small-molecule microarrays, primary screen, psychiatric disease protein project, biochemical, small-molecule microarray, fluorescence 635/667 (AID 1075).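 Further: score combines 667 nm spot fluorescence with signal to noise.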 The settings on record: NRG1 binding, 635 nm fluorescence, higher = more signal.
Chain of Pro-neuregulin-1, membrane-bound isoform (Homo sapiens) (Q02297 whole entry, looked up, the tested form may be a part, canonical isoform): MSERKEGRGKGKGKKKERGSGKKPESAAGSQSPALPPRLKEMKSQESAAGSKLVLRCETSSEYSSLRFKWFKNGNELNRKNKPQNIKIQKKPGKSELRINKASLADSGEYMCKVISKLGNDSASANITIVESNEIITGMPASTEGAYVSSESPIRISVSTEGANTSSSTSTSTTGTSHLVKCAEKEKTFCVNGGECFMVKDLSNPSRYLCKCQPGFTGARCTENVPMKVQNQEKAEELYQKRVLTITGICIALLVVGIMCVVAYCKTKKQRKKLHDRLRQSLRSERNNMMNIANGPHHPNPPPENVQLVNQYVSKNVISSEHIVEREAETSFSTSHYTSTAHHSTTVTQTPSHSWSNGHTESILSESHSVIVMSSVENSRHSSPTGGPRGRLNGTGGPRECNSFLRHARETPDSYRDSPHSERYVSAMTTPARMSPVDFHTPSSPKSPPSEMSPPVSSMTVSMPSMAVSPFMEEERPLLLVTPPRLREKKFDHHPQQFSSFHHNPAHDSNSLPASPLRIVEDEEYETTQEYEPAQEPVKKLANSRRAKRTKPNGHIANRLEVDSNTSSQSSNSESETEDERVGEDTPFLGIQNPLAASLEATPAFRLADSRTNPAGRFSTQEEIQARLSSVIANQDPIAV
Assay [7] concerns Neuregulin-1 EGF-like domain. The assay can be described thus: binders of neuregulin-1 EGF-like domain, primary screen, biochemical, small-molecule microarray, 635 nm fluorescence (AID 1081).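 Further: binding of the protein to compounds printed on small-molecule microarray slides.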 The conditions noted are these: small-molecule microarray binding, higher = more signal.
Assay [8] in a line: FRG1 promoter luciferase signal modulators, primary screen, FRG1 inhibition for FSHD, cell-based, C2C12 myotubes, firefly/Renilla luciferase, luminescence (AID 1084). The settings on record: higher = more signal, called active from +8 up or from −8 down.
Assay [9] is described as follows: binders of probe aFST on microarray, primary screen, stem cell growth factor project, biochemical, small-molecule microarray, fluorescence 635/667 (AID 1086).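 Further: score merges 667 nm fluorescence with signal-to-noise of each printed compound spot.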 The settings on record: higher = more signal.
Assay [10] in a line: binders of probe aHhip on microarray, primary screen, stem cell growth factor project, biochemical, small-molecule microarray, fluorescence 635/667 (AID 1087).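 Further: score merges spot fluorescence at 667nm with spot signal to noise ratio.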 The settings on record: higher = more signal.
Assay [11] relates to PRMT1 (protein arginine N-methyltransferase 1). In words: PRMT1 binders on small-molecule microarrays, primary screen, biochemical, small-molecule microarray, 635 nm fluorescence (AID 1088).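 Further: binding of Prmt1 protein to compounds spotted on small-molecule microarray slides.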 The settings on record: small-molecule microarray binding, higher = more signal.
Assay [12] is described as follows: yeast growth modulation, basal conditions, primary screen, YJM789 clinical isolate, OD600, 24 h (AID 1089).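 Further: growth of clinical yeast isolate S. cerevisiae YJM 789 seeded 1000 cells per well; test concentration not given here.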 The conditions noted are these: S. cerevisiae YJM789 growth, higher = more signal, called active from +8 up or from −8 down.
A short description of assay [13]: fission yeast growth modulation, primary screen, strain 972, OD600, 24 h, no modulator (AID 1090).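 Further: basal condition with compound alone and no growth modifier present; test concentration not given here.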 The conditions noted are these: S. pombe 972 growth, higher = more signal, called active from +8 up or from −8 down.
Assay [14] is described as follows: S. cerevisiae growth modulation with rapamycin, primary screen, strain BY4716, OD600, 96 h (AID 1091). Further: test concentration not given here. The conditions noted are these: higher = more signal, called active from +8 up or from −8 down.
Assay [15] concerns the target Torsin-1A-interacting protein 2 (Homo sapiens) (UniProt Q8NFQ8). The assay can be described thus: LULL1 binders on small-molecule microarray, primary screen, cell lysate, human LULL1 lysate, 635/667 nm fluorescence (AID 1092).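 Further: probe is lysate of COS7 cells overexpressing human LULL1; score merges per-feature 667 nm fluorescence with signal-to-noise.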 The settings on record: hLULL1 lysate binding, 635 nm fluorescence, higher = more signal.
Assay [16] can be described thus: E. coli growth modulation, two-sided OD650, primary screen, E. coli filamentation project, strain DRC41, 24 h (AID 1093).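 Further: MC1000 strain lacking acrAB efflux and sulA so SOS filamentation is blocked; test concentration not given here.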 The settings on record: OD650, 24 h, higher = more signal, called active from +8 up or from −8 down.
Assay [17] is described as follows: small-molecule microarray binders of probe aLefty2, primary screen, biochemical, biotinylated probe, 635/667 nm fluorescence (AID 1094).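 Further: score merges spot fluorescence near 667 nm with spot signal-to-noise ratio.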 The conditions noted are these: higher = more signal.
Assay [18] concerns Noggin (protein binding on small-molecule microarray). The assay can be described thus: Noggin binders on small-molecule microarray, primary screen, biochemical, 635/667 nm fluorescence (AID 1095).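 Further: score merges 667 nm feature fluorescence with signal to noise over triplicate slides.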 The conditions noted are these: 635 nm fluorescence, higher = more signal.
The target in assay [19] is Neurogenic locus notch homolog protein 3 (Homo sapiens) (UniProt Q9UM47). The assay can be described thus: NOTCH3 binders on small-molecule microarray, primary screen, biochemical, 635/667 nm fluorescence (AID 1096). The settings on record: NOTCH3 binding, 635 nm fluorescence, higher = more signal.
A short description of assay [20]: small-molecule microarray binders of probe aEGFR, primary screen, biochemical, biotinylated probe, 635/667 nm fluorescence (AID 1097).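 Further: probe is a biotinylated anti-EGFR antibody binding compounds printed on slides; score combines fluorescence near 667 nm and signal to noise of each spot.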 The conditions noted are these: higher = more signal.

Activity calls are given as the source filed them.

Chain of Torsin-1A-interacting protein 2 (Homo sapiens) (Q8NFQ8 whole entry, looked up): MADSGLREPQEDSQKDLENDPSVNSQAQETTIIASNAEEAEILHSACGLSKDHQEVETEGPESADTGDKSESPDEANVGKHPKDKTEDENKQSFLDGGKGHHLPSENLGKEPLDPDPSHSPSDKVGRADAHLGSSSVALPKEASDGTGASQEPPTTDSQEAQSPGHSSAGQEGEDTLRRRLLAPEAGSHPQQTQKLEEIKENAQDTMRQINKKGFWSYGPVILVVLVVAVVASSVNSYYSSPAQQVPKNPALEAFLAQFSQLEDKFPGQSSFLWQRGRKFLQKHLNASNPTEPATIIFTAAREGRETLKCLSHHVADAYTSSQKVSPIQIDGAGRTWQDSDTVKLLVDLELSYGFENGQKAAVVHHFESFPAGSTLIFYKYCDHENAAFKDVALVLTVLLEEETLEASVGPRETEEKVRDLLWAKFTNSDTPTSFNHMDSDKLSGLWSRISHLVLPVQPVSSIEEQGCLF

Regarding `O=C1O[C@H](c2ccccc2)[C@H](c2ccccc2)N2[C@H]1[C@@H](C(=O)NC[C@H](O)c1ccccc1)[C@]1(C(=O)Nc3ccc(C#CC4(O)CCCCCC4)cc31)[C@H]2c1ccc(O)cc1`, the composite z-score in assay [1] is 0.0879; in assay [2], 0.705; in assay [3], -0.0529; in [4], 0.676; in assay [5], 1.47; in [6], 1.62. The composite z-score was found to be 1.34 in assay [7]; 0.837 in [9]; 0.131 in [10]; 1.58 in assay [11]; 1.41 in assay [15]; 0.113 in assay [17]. For the same compound, the composite z-score in [18] stood at 0.927; in [19], 1.1; in assay [20] it was 0.0425. Moreover, the z-score in assay [8] is -0.0847 (inactive); in assay [12], -0.307 (inactive); in assay [13], -1.14 (inactive); in [14] it was 0.393 (inactive); in assay [16] it was 1.69 (inactive).
Take `C=C(COC)C(=O)CC[C@@H](OC(=O)c1ccccc1-c1ccccc1C(=O)O)c1cccc(OCCO)c1`: the composite z-score is -0.124 in [1]; 0.098 in assay [2]; -0.14 in assay [3]; 0.457 in assay [4]; -0.66 in [5]; 0.691 in assay [6]. Further, the composite z-score was 0.137 in [7]; -0.0665 in [9]; -0.0645 in assay [10]; 0.437 in assay [11]; 0.132 in assay [15]; -0.183 in assay [17]. Besides, the values for the composite z-score in assay [18], in [19] and in [20] were 0.518, -0.338 and -0.173, respectively. Also, the z-score in [8] is 0.658 (inactive); in [12], 0.586 (inactive); in assay [13] it was -1.51 (inactive); in assay [14], -0.409 (inactive); in [16] it was 0.826 (inactive).
As to `NC(=O)NCC#Cc1ccc2c(c1)[C@]1(C(=O)N2)[C@H](c2ccc(OCCO)cc2)N2[C@H](c3ccccc3)[C@H](c3ccccc3)OC(=O)[C@H]2[C@@H]1C(=O)Nc1nc2ccccc2s1`, the composite z-score in [1] is 1.02; in assay [2], -0.528; in assay [3], -0.0953; in [4] it was 0.0777; in assay [5], -0.442; in assay [6], -0.214. Further, the composite z-score in assay [7] was -0.748; in [9], 0.668; in assay [10], -0.132; in assay [11], -0.136; in assay [15], 0.759; in assay [17], 0.289. Further, the composite z-score was -0.17 in assay [18], -0.0446 in [19] and -0.0946 in assay [20]. The z-score was 2.5 (inactive) in assay [8]; 2.55 (inactive) in assay [12]; 0.766 (inactive) in assay [13]; 4.18 (inactive) in [14]; 2.26 (inactive) in assay [16].
With `CCCCC(=C=CC[C@@H](O)c1ccc(OCCO)cc1)C[C@@H](O)c1cc(Cl)cc(Cl)c1O`, the composite z-score in assay [1] was -0.12; in assay [2] it was 0.0464; in [3] it was -0.0924; in [4] it was 0.458; in assay [5] it was -0.0054; in assay [6] it was 1.26. Besides, the composite z-score was 0.597 in assay [7]; 0.0049 in [9]; 0.0007 in [10]; 0.21 in assay [11]; 1.36 in assay [15]; -0.057 in [17]. Besides, the results for the composite z-score in assay [18], in assay [19] and in [20] were 0.988, -0.174 and 0.24, respectively. Further, the z-score was -2.98 (inactive) in assay [8]; -2.58 (inactive) in assay [12]; -6.3 (inactive) in [13]; -1.39 (inactive) in assay [14]; 1.97 (inactive) in assay [16].
For `C=CCN1C(=O)[C@]2(O[C@H](CCn3cc([C@H](O)c4ccccc4)nn3)[C@@H]([Si](C)(C)c3ccc(OC)cc3)[C@@H]2C)c2cc(N3CCOC3=O)ccc21`, the composite z-score is 0.264 in assay [1]; 0.443 in assay [2]; -0.154 in assay [3]; -0.213 in assay [4]; -0.74 in assay [5]; 0.579 in assay [6]. The composite z-score in assay [7] was 1.16; in assay [9], -0.297; in assay [10], -0.0128; in assay [11] it was 1.37; in assay [15] it was 1.41; in assay [17], -0.23. The values for the composite z-score in assay [18], in assay [19] and in [20] were -0.394, -0.583 and -0.232, respectively. In addition, the z-score in assay [8] is -2.7 (inactive); in assay [12], 0.326 (inactive); in [13], 0.155 (inactive); in assay [14], 4.47 (inactive); in [16], 1.75 (inactive).

For the origin of these results see PubChem BioAssay.
